Reference: PubChem BioAssay AID1159580 (chemical genetic matrix, 2015)
Among all 5,500 compounds or so, about 2,000 (36%) were called active. About 18% were inconclusive and are not listed. No stated cut-off is given here; in the data, active means normalized growth mostly below about 0.91 (no sharp cut-off); inconclusive means no clear call, values can overlap the other calls; inactive means mostly above about 0.92. Some of the results follow.

Assay: chemical genetic growth profiling, strain panel (AID 1159580);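 further: tested at 20 µM; growth read once vehicle control cultures reached saturation at 30 °C; 1 = growth at the plate median or of vehicle wells; lower values mean less growth of the strain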
Settings: growth OD
[1] = S. cerevisiae deletion strains, locus YDL101C, strain DUN1, hits give low values
[2] = S. cerevisiae deletion strains, locus YHR030C, strain SLT2, hits give low values
[3] = S. cerevisiae deletion strains, locus YAL013W, strain DEP1, hits give low values
[4] = S. cerevisiae deletion strains, locus YBR229C, strain ROT2, hits give low values
[5] = S. cerevisiae deletion strains, locus YCL061C, strain MRC1, hits give low values
[6] = S. cerevisiae deletion strains, locus YDR150W, strain NUM1, hits give low values
[7] = S. cerevisiae deletion strains, locus YEL061C, strain CIN8, hits give low values
[8] = S. cerevisiae deletion strains, locus YGR078C, strain PAC10, hits give low values
[9] = S. cerevisiae deletion strains, locus YHR087W, strain rtc3, hits give low values
[10] = S. cerevisiae deletion strains, locus YJR043C, strain POL32, hits give low values
[11] = S. cerevisiae deletion strains, locus YJR075W, strain HOC1, hits give low values
[12] = S. cerevisiae deletion strains, locus YKL190W, strain CNB1, hits give low values
[13] = S. cerevisiae deletion strains, locus YLR039C, strain RIC1, hits give low values
[14] = S. cerevisiae deletion strains, locus YLR058C, strain SHM2 (second series), hits give low values
[15] = S. cerevisiae deletion strains, locus YLR085C, strain ARP6, hits give low values
[16] = S. cerevisiae deletion strains, locus YLR262C, strain YPT6, hits give low values
[17] = S. cerevisiae deletion strains, locus YML094W, strain GIM5, hits give low values
[18] = S. cerevisiae deletion strains, locus YMR219W, strain ESC1, hits give low values
[19] = S. cerevisiae deletion strains, locus YMR263W, strain SAP30, hits give low values
[20] = S. cerevisiae deletion strains, locus YNL153C, strain GIM3, hits give low values
[21] = S. cerevisiae deletion strains, locus YNL298W, strain CLA4 (second series), hits give low values
[22] = S. cerevisiae deletion strains, locus YNL322C, strain KRE1, hits give low values
[23] = S. cerevisiae deletion strains, locus YNR030W, strain Alg12, hits give low values
[24] = S. cerevisiae deletion strains, locus YPL055C, strain LGE1, hits give low values
[25] = S. cerevisiae deletion strains, locus YPL241C, strain CIN2, hits give low values
[26] = S. cerevisiae deletion strains, locus YPR135W, strain CTF4, hits give low values

Measured: normalized growth

Cc1cccc(NC(=S)NNC(=O)CSCc2cccc3ccccc23)c1
inactive: S. cerevisiae deletion strains, locus YAR019C, strain CDC15, hits give low values 0.986 | S. cerevisiae deletion strains, locus YBL105C, strain PKC1, hits give low values 0.988 | S. cerevisiae deletion strains, locus YBR135W, strain CKS1, hits give low values 0.999 | S. cerevisiae deletion strains, locus YBR136W, strain MEC1, hits give low values 0.974 | S. cerevisiae deletion strains, locus YBR160W, strain CDC28, hits give low values 1 | S. cerevisiae deletion strains, locus YDL017W, strain CDC7, hits give low values 0.987 | S. cerevisiae deletion strains, locus YDL028C, strain MPS1, hits give low values 0.984 | [1] 0.975 | S. cerevisiae deletion strains, locus YDL108W, strain KIN28, hits give low values 0.982 | S. cerevisiae deletion strains, locus YDL132W, strain cdc53, hits give low values 0.989 | S. cerevisiae deletion strains, locus YDL214C, strain PRR2, hits give low values 0.904 | S. cerevisiae deletion strains, locus YDR052C, strain DBF4, hits give low values 1 | S. cerevisiae deletion strains, locus YDR054C, strain cdc34, hits give low values 0.983 | S. cerevisiae deletion strains, locus YDR226W, strain ADK1, hits give low values 0.988 | S. cerevisiae deletion strains, locus YDR477W, strain SNF1, hits give low values 0.924 | S. cerevisiae deletion strains, locus YER123W, strain YCK3, hits give low values 0.851 | S. cerevisiae deletion strains, locus YER133W, strain GLC7, hits give low values 0.906 | S. cerevisiae deletion strains, locus YFL009W, strain cdc4, hits give low values 0.99 | S. cerevisiae deletion strains, locus YFL029C, strain CAK1, hits give low values 0.983 | S. cerevisiae deletion strains, locus YFR003C, strain YPI1, hits give low values 0.982 | S. cerevisiae deletion strains, locus YFR019W, strain FAB1, hits give low values 0.965 | S. cerevisiae deletion strains, locus YFR028C, strain CDC14, hits give low values 0.99 | S. cerevisiae deletion strains, locus YGR040W, strain KSS1, hits give low values 0.904 | S. cerevisiae deletion strains, locus YGR052W, strain FMP48, hits give low values 0.992 | S. cerevisiae deletion strains, locus YGR092W, strain DBF2, hits give low values 0.865 | [2] 0.997 | S. cerevisiae deletion strains, locus YHR079C, strain IRE1, hits give low values 0.992 | S. cerevisiae deletion strains, locus YHR082C, strain KSP1, hits give low values 0.983 | S. cerevisiae deletion strains, locus YHR205W, strain SCH9, hits give low values 0.963 | S. cerevisiae deletion strains, locus YIL147C, strain SLN1, hits give low values 0.972 | S. cerevisiae deletion strains, locus YJL095W, strain BCK1, hits give low values 0.995 | S. cerevisiae deletion strains, locus YJL128C, strain PBS2, hits give low values 0.96 | S. cerevisiae deletion strains, locus YJL157C, strain FAR1, hits give low values 0.881 | S. cerevisiae deletion strains, locus YJR016C, strain ILV3, hits give low values 0.984 | S. cerevisiae deletion strains, locus YJR066W, strain TOR1 (second series), hits give low values 0.866 | S. cerevisiae deletion strains, locus YJR066W, strain TOR1, hits give low values 0.981 | S. cerevisiae deletion strains, locus YKL048C, strain ELM1, hits give low values 0.991 | S. cerevisiae deletion strains, locus YKL067W, strain YNK1, hits give low values 0.914 | S. cerevisiae deletion strains, locus YKL101W, strain HSL1, hits give low values 0.929 | S. cerevisiae deletion strains, locus YKL193C, strain SDS22, hits give low values 0.989 | S. cerevisiae deletion strains, locus YKL203C, strain TOR2, hits give low values 0.989 | S. cerevisiae deletion strains, locus YLR113W, strain HOG1, hits give low values 0.962 | S. cerevisiae deletion strains, locus YLR133W, strain CKI1, hits give low values 0.948 | S. cerevisiae deletion strains, locus YLR403W, strain SFP1, hits give low values 0.909 | S. cerevisiae deletion strains, locus YML070W, strain DAK1, hits give low values 0.912 | S. cerevisiae deletion strains, locus YMR001C, strain CDC5, hits give low values 0.988 | S. cerevisiae deletion strains, locus YMR205C, strain PFK2 (second series), hits give low values 0.943 | S. cerevisiae deletion strains, locus YMR277W, strain FCP1, hits give low values 0.988 | S. cerevisiae deletion strains, locus YNL006W, strain LST8, hits give low values 0.986 | S. cerevisiae deletion strains, locus YNL020C, strain ARK1, hits give low values 0.925 | S. cerevisiae deletion strains, locus YNL161W, strain CBK1, hits give low values 0.984 | S. cerevisiae deletion strains, locus YNL183C, strain NPR1, hits give low values 0.996 | S. cerevisiae deletion strains, locus YNL207W, strain RIO2, hits give low values 0.983 | S. cerevisiae deletion strains, locus YNL222W, strain SSU72, hits give low values 0.991 | S. cerevisiae deletion strains, locus YNL307C, strain MCK1 (second series), hits give low values 0.922 | S. cerevisiae deletion strains, locus YOL078W, strain AVO1, hits give low values 0.988 | S. cerevisiae deletion strains, locus YOL136C, strain PFK27, hits give low values 0.925 | S. cerevisiae deletion strains, locus YOR061W, strain CKA2, hits give low values 0.904 | S. cerevisiae deletion strains, locus YOR119C, strain RIO1, hits give low values 0.965 | S. cerevisiae deletion strains, locus YOR231W, strain MKK1, hits give low values 0.982 | S. cerevisiae deletion strains, locus YOR329C, strain SCD5, hits give low values 0.981 | S. cerevisiae deletion strains, locus YPL031C, strain PHO85, hits give low values 0.904 | S. cerevisiae deletion strains, locus YPL153C, strain RAD53, hits give low values 0.91 | S. cerevisiae deletion strains, locus YPL204W, strain HRR25, hits give low values 0.914 | S. cerevisiae deletion strains, locus YPL209C, strain IPL1, hits give low values 0.983 | S. cerevisiae deletion strains, locus YPL256C, strain CLN2, hits give low values 1.01 | S. cerevisiae deletion strains, locus YPR025C, strain CCL1, hits give low values 0.99 | S. cerevisiae deletion strains, locus YPR106W, strain ISR1, hits give low values 0.99 | S. cerevisiae deletion strains, locus YPR111W, strain DBF20, hits give low values 0.99 | S. cerevisiae deletion strains, strain NNK1, hits give low values 0.982 | S. cerevisiae deletion strains, strain TSCII, hits give low values 0.988

O=C(CSCc1cccc2ccccc12)NNC(=S)Nc1ccccc1Cl
active: [7] 0.813 | [12] 0.844 | [13] 0.588 | [15] 0.679 | [16] 0.623 | [17] 0.857 | [21] 0.564 | [23] 0.63 | S. cerevisiae deletion strains, locus YOL006C, strain TOP1, hits give low values 0.365 | [25] 0.648 | S. cerevisiae strains, strain wild type, hits give low values 0.765
inactive: [3] 0.969 | [4] 0.991 | [5] 0.971 | [1] 0.987 | [6] 0.933 | [8] 0.984 | [2] 0.728 | [9] 1.02 | [10] 0.986 | [11] 0.984 | [14] 0.978 | [18] 0.988 | [19] 0.955 | [20] 0.958 | [22] 0.996 | [24] 0.903 | [26] 0.793

O=C(CSCc1cccc2ccccc12)NNC(=O)c1ccc(F)cc1
inactive: [3] 0.998 | [4] 0.988 | [5] 1 | [1] 1 | [6] 0.979 | [7] 0.992 | [8] 0.993 | [2] 0.93 | [9] 0.98 | [10] 0.988 | [11] 0.983 | [12] 0.991 | [13] 0.958 | [14] 0.982 | [15] 0.978 | [16] 0.919 | [17] 1.08 | [18] 0.99 | [19] 0.984 | [20] 0.985 | [21] 0.949 | [22] 1 | [23] 0.955 | [24] 1 | [25] 0.989 | [26] 1.07

CC(C)(C)C1(O)CCN2CC3c4ccccc4CCc4cccc(c43)C2C1 (stereo unspecified)
inactive: [3] 1.02 | S. cerevisiae deletion strains, locus YAL040C, strain CLN3, hits give low values 0.975 | S. cerevisiae deletion strains, locus YCL061C, strain MRC1 (second series), hits give low values 0.986 | [6] 1 | S. cerevisiae deletion strains, locus YDR363W, strain ESC2, hits give low values 1.04 | S. cerevisiae deletion strains, locus YER002W, strain NOP16, hits give low values 0.993 | [19] 1.01 | S. cerevisiae deletion strains, locus YMR307W, strain GAS1, hits give low values 1.02 | [20] 0.983 | S. cerevisiae deletion strains, locus YNL175C, strain NOP13, hits give low values 0.996 | S. cerevisiae deletion strains, locus YNL197C, strain WHI3, hits give low values 0.972 | S. cerevisiae deletion strains, locus YNL224C, strain SQS1, hits give low values 0.997 | [22] 1.01 | S. cerevisiae deletion strains, locus YOR083W, strain WHI5 (second series), hits give low values 1.01 | [24] 1.02 | [25] 0.999
